Assay results taken from ChEMBL document CHEMBL3988442, “University of Dundee, Small-Polar-MMV Screening Library” (2021).
For part of these data: Entries with a potency or affinity are not part of this list.

Experiments:
Design in all cases: scale not given: direction of the effect not stated beside the values
[1] = target: Protein translocase subunit SecA (Escherichia coli (strain K12)) (UniProt P10408); test: Assay to Identify E. coli SecA ATPase Inhibitors; type: functional; settings: 30 µM
[2] = target: T1, Ubiquitin-activating enzyme e1, putative (Leishmania donovani (strain BPK282A1)) (UniProt E9BSI1); test: Leishmania donovani Ubiquitin Activating Enzyme (LdE1); type: functional; settings: 30 µM
T1 sequence (whole entry): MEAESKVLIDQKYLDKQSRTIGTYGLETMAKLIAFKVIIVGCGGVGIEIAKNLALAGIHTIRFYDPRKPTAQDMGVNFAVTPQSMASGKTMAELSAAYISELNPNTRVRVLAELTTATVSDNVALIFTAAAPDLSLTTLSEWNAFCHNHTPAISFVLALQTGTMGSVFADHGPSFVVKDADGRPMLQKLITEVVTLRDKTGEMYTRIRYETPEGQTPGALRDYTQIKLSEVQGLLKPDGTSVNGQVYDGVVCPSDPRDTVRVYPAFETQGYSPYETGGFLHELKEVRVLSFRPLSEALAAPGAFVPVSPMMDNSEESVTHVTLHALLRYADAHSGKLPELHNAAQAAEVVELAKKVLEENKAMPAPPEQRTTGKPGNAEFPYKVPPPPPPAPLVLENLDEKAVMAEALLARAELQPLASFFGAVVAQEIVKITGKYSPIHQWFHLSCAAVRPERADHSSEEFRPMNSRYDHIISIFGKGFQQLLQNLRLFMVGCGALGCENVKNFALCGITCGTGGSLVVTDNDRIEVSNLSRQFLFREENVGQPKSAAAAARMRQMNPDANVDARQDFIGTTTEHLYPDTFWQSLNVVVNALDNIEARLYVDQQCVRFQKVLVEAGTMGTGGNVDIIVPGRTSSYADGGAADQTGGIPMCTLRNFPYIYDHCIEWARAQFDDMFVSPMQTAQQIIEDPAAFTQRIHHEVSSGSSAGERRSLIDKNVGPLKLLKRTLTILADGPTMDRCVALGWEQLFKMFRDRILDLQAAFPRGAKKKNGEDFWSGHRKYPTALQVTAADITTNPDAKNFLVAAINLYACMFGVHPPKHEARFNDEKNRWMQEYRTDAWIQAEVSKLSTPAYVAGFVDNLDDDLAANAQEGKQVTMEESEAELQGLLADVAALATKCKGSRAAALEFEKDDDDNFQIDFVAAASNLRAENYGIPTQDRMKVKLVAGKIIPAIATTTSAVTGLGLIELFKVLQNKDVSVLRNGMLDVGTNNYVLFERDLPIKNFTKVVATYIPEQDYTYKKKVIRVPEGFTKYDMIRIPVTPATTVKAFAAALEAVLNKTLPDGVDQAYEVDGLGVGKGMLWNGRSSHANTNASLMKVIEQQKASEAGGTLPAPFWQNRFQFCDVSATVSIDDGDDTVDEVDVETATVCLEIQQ

[3] = target: AMP-activated protein kinase, AMPK (Homo sapiens) (UniProt P54646+O43741+P54619+Q9UGJ0+Q9Y478+Q13131+Q9UGI9); test: AMP-dependent Kinase enzyme assay. An in vitro enzyme assay that detects ADP turnover that is directly proportional to AMPK activity. This uses naive AMPK that is activated during the assay with MK-8722; type: functional; settings: 30 µM
[4] = target: Sialic acid-binding Ig-like lectin 9 (Homo sapiens) (UniProt Q9Y336); test: Hs-Siglec9 ALPHAscreen SOP 20170721; settings: 10 µM
Chain of Sialic acid-binding Ig-like lectin 9 (Homo sapiens) (Q9Y336 whole entry): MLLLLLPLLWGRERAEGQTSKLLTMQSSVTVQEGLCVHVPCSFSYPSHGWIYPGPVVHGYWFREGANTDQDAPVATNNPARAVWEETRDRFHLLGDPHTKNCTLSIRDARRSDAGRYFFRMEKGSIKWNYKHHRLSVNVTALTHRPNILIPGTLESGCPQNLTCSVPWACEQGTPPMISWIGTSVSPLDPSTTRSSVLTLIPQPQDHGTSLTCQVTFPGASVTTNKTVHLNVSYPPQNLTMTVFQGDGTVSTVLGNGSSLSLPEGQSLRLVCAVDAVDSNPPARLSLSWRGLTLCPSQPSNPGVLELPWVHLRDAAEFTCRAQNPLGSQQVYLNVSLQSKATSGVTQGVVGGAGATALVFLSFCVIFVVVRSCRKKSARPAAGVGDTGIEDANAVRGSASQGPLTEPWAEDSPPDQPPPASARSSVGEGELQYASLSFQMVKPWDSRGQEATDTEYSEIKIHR

Trypanosoma cruzi = test: Trypanosoma cruzi phosphomannomutase and mannose-1-phosphate guanylyltransferase assay; type: functional; settings: 10 µM
[5] = target: T2, Arginase-2, mitochondrial (Homo sapiens) (UniProt P78540); test: in vitro enzyme assay to detect the production of urea directly proportional to the activity of Arginase II; type: functional; settings: 33.3 µM; further: in the data most compounds retested in dose-response had high values
T2 sequence (whole entry): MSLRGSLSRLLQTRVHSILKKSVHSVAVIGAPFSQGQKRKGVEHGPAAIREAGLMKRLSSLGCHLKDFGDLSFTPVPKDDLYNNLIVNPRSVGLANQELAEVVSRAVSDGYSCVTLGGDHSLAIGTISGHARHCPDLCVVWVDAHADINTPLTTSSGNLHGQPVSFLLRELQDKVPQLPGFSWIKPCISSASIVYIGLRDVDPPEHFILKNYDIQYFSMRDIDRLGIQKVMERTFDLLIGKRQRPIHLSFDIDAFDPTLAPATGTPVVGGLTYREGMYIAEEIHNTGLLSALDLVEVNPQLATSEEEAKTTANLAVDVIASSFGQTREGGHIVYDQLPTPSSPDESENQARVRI

[6] = target: T3, Proteasome subunit beta (Trypanosoma cruzi) (UniProt O96673); test: Trypanosoma cruzi proteasome chymotrypsin-like activity (TcProtChymo) assay.; further: in the data most compounds retested in dose-response had high values; type: functional; settings: 9.37 µM
T3 sequence (whole entry): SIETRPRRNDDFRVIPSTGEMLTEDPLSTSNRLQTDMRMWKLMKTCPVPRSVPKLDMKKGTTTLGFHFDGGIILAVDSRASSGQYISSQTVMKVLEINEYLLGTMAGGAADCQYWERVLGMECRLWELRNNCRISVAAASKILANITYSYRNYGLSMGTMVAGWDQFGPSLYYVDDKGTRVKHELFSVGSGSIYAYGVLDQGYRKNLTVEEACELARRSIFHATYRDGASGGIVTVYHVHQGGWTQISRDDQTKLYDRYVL

Homo sapiens = species on record: Homo sapiens; test: To identify inhibition of the IFN signalling (Jak-Stat) pathway via expression of an eGFP reporter gene under the control of an IFN-stimulated response element (ISRE) containing MxA promoter.; type: functional; settings: 30 µM
[7] = target: T4, Tyrosyl-tRNA synthetase, putative (Trypanosoma cruzi (strain CL Brener)) (UniProt Q4DSP6); test: Trypanosoma cruzi tyrosyl tRNA synthetase (TcYRS) _High Tyrosine SOP; type: functional; settings: 30 µM; further: in the data most compounds retested in dose-response had high values
T4 sequence (whole entry): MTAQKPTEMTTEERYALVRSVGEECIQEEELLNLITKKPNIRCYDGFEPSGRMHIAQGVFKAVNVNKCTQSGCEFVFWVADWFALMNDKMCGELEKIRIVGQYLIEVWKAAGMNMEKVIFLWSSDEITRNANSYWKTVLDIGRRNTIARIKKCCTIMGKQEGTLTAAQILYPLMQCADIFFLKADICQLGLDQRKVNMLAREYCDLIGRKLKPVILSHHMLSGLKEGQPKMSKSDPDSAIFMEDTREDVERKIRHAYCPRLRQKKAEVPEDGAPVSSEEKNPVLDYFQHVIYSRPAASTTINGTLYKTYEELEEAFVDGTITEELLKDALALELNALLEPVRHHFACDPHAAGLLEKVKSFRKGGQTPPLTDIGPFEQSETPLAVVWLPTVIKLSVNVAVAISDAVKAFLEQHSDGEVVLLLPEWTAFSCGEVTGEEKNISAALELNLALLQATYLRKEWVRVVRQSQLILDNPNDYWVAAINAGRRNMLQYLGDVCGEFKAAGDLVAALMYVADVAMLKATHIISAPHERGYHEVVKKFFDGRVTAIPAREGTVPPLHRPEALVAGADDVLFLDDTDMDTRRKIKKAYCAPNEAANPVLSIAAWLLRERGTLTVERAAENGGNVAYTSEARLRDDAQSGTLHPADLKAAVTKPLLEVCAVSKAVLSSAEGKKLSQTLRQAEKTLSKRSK

[8] = target: T4, Tyrosyl-tRNA synthetase, putative (Trypanosoma cruzi (strain CL Brener)); test: Trypanosoma cruzi tyrosyl tRNA synthetase (TcYRS) SOP; type: functional; settings: 30 µM
[9] = target: Chromo domain-containing protein 1 (Saccharomyces cerevisiae (strain ATCC 204508 / S288c) (Baker's yeast)) (UniProt P32657); test: ScCHD-1 Enzyme Inhibition Assay; type: functional; settings: 30 µM; further: in the data most compounds retested in dose-response had high values
Chain of Chromo domain-containing protein 1 (Saccharomyces cerevisiae (strain ATCC 204508 / S288c) (Baker's yeast)) (P32657 whole entry, the tested form may be a part): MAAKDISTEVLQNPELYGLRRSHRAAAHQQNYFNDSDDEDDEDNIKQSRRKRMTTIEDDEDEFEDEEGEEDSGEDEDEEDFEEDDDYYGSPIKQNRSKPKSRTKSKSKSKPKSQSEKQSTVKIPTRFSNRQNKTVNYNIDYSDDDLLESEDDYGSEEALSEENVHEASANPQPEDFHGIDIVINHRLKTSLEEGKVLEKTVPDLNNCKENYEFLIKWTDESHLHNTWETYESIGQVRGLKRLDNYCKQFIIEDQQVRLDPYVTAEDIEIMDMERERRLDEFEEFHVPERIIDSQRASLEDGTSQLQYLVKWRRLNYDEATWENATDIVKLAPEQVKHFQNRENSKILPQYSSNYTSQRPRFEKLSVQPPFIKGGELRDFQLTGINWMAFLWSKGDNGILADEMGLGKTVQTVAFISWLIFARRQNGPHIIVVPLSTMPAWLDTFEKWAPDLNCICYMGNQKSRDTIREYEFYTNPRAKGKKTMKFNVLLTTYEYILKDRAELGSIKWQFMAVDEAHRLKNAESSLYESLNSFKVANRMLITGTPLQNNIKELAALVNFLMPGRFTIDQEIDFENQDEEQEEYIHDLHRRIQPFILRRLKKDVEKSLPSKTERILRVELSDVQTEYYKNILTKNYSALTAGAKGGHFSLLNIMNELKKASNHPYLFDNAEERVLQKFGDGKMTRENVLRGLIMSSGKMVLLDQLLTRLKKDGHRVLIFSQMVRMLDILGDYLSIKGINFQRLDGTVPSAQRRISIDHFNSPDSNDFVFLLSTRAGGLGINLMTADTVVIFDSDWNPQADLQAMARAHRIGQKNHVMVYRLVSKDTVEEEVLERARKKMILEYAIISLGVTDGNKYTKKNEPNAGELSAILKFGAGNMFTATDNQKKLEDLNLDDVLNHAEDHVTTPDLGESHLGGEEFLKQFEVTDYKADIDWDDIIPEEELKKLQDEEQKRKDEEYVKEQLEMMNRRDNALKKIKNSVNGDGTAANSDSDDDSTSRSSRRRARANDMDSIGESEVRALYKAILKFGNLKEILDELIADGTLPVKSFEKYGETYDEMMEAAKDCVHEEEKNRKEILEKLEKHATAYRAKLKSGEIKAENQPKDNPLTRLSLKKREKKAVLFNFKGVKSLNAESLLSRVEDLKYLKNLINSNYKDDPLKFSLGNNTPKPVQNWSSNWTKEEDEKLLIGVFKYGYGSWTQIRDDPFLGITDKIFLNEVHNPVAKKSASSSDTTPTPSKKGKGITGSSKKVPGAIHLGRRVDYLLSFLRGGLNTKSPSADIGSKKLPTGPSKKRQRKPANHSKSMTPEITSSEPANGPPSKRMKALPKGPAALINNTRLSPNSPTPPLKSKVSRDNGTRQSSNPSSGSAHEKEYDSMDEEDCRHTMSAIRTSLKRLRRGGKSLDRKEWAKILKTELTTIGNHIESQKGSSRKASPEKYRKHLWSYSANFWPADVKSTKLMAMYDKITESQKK

Chain of Protein translocase subunit SecA (Escherichia coli (strain K12)) (P10408 whole entry): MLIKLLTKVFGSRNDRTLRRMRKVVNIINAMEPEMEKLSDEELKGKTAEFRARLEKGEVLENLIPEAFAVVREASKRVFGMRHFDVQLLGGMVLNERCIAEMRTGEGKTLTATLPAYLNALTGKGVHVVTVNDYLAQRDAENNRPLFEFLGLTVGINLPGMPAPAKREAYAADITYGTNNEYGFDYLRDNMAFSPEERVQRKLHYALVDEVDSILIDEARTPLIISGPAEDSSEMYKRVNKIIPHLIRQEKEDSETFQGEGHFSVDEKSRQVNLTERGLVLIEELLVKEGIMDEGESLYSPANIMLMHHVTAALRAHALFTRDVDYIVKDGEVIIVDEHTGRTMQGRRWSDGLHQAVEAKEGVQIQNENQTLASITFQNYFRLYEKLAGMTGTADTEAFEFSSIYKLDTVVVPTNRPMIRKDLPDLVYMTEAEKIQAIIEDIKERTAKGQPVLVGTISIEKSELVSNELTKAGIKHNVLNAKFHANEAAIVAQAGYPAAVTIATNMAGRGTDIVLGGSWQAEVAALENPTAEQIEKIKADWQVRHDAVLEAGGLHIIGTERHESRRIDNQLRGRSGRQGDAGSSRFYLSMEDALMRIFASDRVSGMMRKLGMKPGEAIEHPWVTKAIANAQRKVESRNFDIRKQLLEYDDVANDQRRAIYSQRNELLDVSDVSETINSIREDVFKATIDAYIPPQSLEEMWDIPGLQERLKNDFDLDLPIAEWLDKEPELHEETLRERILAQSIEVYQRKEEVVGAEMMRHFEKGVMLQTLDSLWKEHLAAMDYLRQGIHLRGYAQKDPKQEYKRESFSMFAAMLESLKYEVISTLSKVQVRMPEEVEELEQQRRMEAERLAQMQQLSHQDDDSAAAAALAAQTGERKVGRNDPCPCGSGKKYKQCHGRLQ

SMILES | Percent Effect [1] [%] | Percent Effect [2] [%] | Percent Effect [3] [%] | Percent Effect [4] [%] | Percent Effect (Trypanosoma cruzi) [%] | Percent Effect [5] [%] | Percent Effect [6] [%] | Percent Effect (Homo sapiens) [%] | Percent Effect [7] [%] | Percent Effect [8] [%] | Percent Effect [9] [%]
COC(=O)c1cccn1C1CCN(C(=O)c2cc(F)ccc2F)CC1 | -4.16 | 13 | 1.19 | 0.495 | 4.87 | -6.76 | 3.04 | 19.8 | 5.83 | 14.6 | -9.49
Cc1cc(CN2CCN(C(=O)NCc3nc(C)cs3)CC2)on1 | -3.26 | 23.7 | -8.55 | -8.19 | -4.95 | 0 | 12.9 | -12.4 | 5.42 | 13.6 | -3.29
Cc1cccc(C(=O)N2C[C@@H]3OCCN(c4ncccn4)[C@@H]3C2)n1 | -4.13 | 5.33 | -3.52 | 4.37 | -2.7 | -8.78 | 7.35 | -6.79 | 5.21 | 0 | 0.315
OCCOc1nc(-c2ccccc2Cl)no1 | -1.86 | 11 | -5.12 | 4.94 | 4.9 | 18.6 | 20.4 | 24.7 | 6.45 | 20 | -5.57
COc1cccc(OCC(=O)NS(=O)(=O)c2ccc(C)s2)c1 | -3.05 | 15.2 | -2.9 | -5.56 | 5.19 | 5.32 | 10.4 | 15.6 | 2.46 | 16.5 | -4.35
CC(NC(=O)NCCN1CCCCCC1=O)c1nncn1C (centres undefined) | -5.58 | 13.5 | -10.1 | 13.4 | 4.92 | -3.51 | -2.69 | 11.3 | 7.92 | 15.8 | -6.06
COc1ccc(Cl)cc1C(=O)N1CCCC(n2nc(C)nc2C)C1 (centres undefined) | -3.26 | 0 | 9.49 | -8.91 | -6.33 | -3.8 | -4.5 | 16.6 | -2.46 | -3.8 | 2.53
O=C(NC1CCCC1)NC1CCC(C(=O)N2CCSCC2)CC1 (centres undefined) | -4.05 | 2.6 | 5.55 | 0.598 | -5.61 | -2.76 | 3.33 | 23.7 | 2.15 | -1.24 | -0.623
Cc1cc(C)cc(OCCC(=O)N2CCCC(n3cncn3)C2)c1 (centres undefined) | -0.911 | -8.11 | 0.29 | 4.17 | 8.08 | -5.73 | -5.21 | 4.81 | 0 | 3.66 | 1.95
